D1 PAM = Potentiators of Human D1 Dopamine Receptor: qHTS | AID 504651, 2011 | HEK293 TREx D1 cells, calcium flux, dopamine EC20 potentiation | potentiation, % at 10 µM | D(1A) dopamine receptor (Homo sapiens), P21728 | 360,000 tested, 0.036% active; in the data active = potentiation above about 30%; note: 0% is about no effect
Target sequence (P21728 whole entry, looked up): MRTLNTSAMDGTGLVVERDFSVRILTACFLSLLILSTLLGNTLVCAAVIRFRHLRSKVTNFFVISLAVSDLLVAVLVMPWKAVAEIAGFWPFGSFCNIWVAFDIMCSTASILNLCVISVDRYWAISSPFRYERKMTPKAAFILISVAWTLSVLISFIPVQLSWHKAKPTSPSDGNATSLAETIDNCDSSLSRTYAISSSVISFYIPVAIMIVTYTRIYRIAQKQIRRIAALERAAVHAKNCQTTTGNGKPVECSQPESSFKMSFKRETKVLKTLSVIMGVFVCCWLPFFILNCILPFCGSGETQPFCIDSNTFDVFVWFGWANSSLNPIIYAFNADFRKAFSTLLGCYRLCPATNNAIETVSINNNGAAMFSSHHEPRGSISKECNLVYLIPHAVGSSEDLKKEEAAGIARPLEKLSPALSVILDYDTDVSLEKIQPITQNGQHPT
DRD3 antagonist = qHTS of D3 Dopamine Receptor Antagonist: qHTS; D(3) dopamine receptor (Homo sapiens), P35462; 360,000 tested, 2.5% active; D3R cells, DiscoveRx beta-arrestin luminescence, antagonist mode; stronger effect = lower value; max response, negative = inhibition, %; in the data active = max response below about -50%; inconclusive = no clear call, values can overlap the other calls; note: % is set by controls: 0 for no effect and ±100 for the full control effect
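Cells plated overnight at 1500 cells/well, then exposed to library compounds with dopamine controls for 90 minutes at 37 degrees C. DiscoveRx reagent added for 30–60 minutes at room temperature; luminescence read, quantitative HTS format.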
D1 antagonist = Antagonist of Human D 1 Dopamine Receptor: qHTS | D(1A) dopamine receptor (Homo sapiens), P21728 | activity change, negative = inhibition, % at 10 µM | AID 504652, 2011 | 360,000 tested, 3.2% active | HEK293 TREx D1 cells, calcium flux, dopamine EC80; stronger effect = lower value; in the data active = activity change below about -30%; note: % is set by controls: 0 for no effect and ±100 for the full control effect
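After overnight tetracycline induction at 30 C, force-coupled D1 HEK293 cells took up a no-wash calcium dye at room temperature. Compounds were added and monitored 180 s, and the response to EC80 dopamine was then recorded.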
D3 ag = qHTS of D3 Dopamine Receptor Agonist: qHTS; D(3) dopamine receptor (Homo sapiens), P35462; D3R DiscoveRx beta-arrestin cells, luminescence, 90 min; max activation, %; 410,000 tested, 0.58% active; AID 652048, 2013; in the data active = max activation above about 30%; note: 0% is about no effect
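Agonist-mode cell screen: cells plated at 1500/well and incubated overnight at 37 °C, then exposed to library compounds for 90 min at 37 °C. Detection reagent was added for 30–60 min at room temperature, and luminescence was read.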
D1 ag = Allosteric Agonists of the Human D1 Dopamine Receptor: qHTS. HEK293 T-REx D1 cells, calcium flux, agonist mode. activation, % at 2 µM. 360,000 tested, 1% active. AID 504660, 2011; in the data active = activation above about 30%; note: 0% is about no effect
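Inducible HEK293 T-REx D1 cells, force-coupled to calcium signalling, were plated at 4000 cells/well with tetracycline and held overnight at 30 C. After no-wash calcium dye loading, compound-evoked calcium rise over 180 s flagged agonists.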
Starred values were filed as active, the others as inactive; u = inconclusive; x = no result given; ! = not confirmed by another sample. Sampled rows, rich in hits. Any-hit rate of the full collection: about 6.1%.

SMILES	D1 PAM	DRD3 antagonist	D1 antagonist	D3 ag	D1 ag
COc1ccc(C(=O)N2CC(=O)Nc3ccc(C)cc3C2c2ccccc2)c(OC)c1 (stereo unspecified)	1	x	-45*	3	4
COc1ccc(OC)c(CN2CCN(CCc3ccccc3)C(CCO)C2)c1 (stereo unspecified)	-3	-56*	-14	-15	0
Nc1c(S(=O)(=O)c2ccccc2)c2nc3ccccc3nc2n1Cc1ccco1	-6	-11	-21	-3	30
Cc1ccc(NC(=O)CS(=O)CC(=O)N(CC(=O)NC(C)(C)C)c2cccc(C)c2C)cc1 (stereo unspecified)	-4	2	-13	32*	-1
COc1ccc(NS(=O)(=O)c2cccc(C(=O)NC3CCN(Cc4ccccc4)CC3)c2)cc1	0	-53*	-33*	-23	2
CCc1cnc2c(c1SCc1c(F)cccc1Cl)c(=O)n(C)c(=O)n2C	7	x	x	-7	0
CCC(=O)N1CCc2cc(Br)cc(S(=O)(=O)N3CCCC(C(=O)NCc4cccc(OC)c4)C3)c21 (stereo unspecified)	-1	x	-31*	-14	3
CCc1noc(C)c1C(=O)Oc1ccc(N(C)S(=O)(=O)c2ccccc2)cc1	6	20	4	5	36*
CCOC(=O)c1c(C)n(-c2ccc(C)cc2)c2ccc(OCC(O)CNCC3CCCO3)cc12 (stereo unspecified)	0	7	35	-9	60*
CC(C)c1ccc(OC(=O)c2cccc(S(=O)(=O)N3CCN(C)CC3)c2)cc1	-12	-8	-28	-8	9
CC(=O)c1cccc(Nc2cc(C)nc3nc(-c4ccccc4C)nn23)c1	-1	x	-6	7	3
O=C(CCC1N=C2c3ccccc3N=C(SCC(=O)Nc3ccccc3F)N2C1=O)NCc1cccs1 (stereo unspecified)	-1	x	-38*	6	1
O=C(Cn1cnc2c(oc3ccccc32)c1=O)Nc1ccc(F)cc1F	-2	x	-14	-30	8
Cc1c(Cl)ccc2sc(N3CCN(C(=O)c4ccco4)CC3)nc12	-1	x	x	21	1
O=C(CCc1ccccc1Cl)Nc1cccc(S(=O)(=O)N2CCCC2)c1	5	10	-32*	19	7
CCC(=O)Nc1ccccc1-c1nc2ccccc2n(CC(=O)c2ccc(C)cc2)c1=O	2	x	0	-4	-2
Cc1ccc(C(C)C)cc1NC(=O)Nc1ccc([N+](=O)[O-])cc1	-14	0	-49*	4	17
COc1ccccc1N1CCN(CCCC(=O)c2ccc(F)cc2)CC1	-9	-98*	-80*	-88	6
Cc1ccc(S(=O)(=O)N2CCOCC2)cc1NC(=O)COC(=O)CCC(=O)c1ccc(F)cc1	-7	9	-31*	-1	4
CCCCCC/C(=N/O)c1ccccn1	-1	7	-37*	2	5
CCC(c1nnnn1C1CCCCC1)N(Cc1ccco1)Cc1cc2ccc(OC)cc2[nH]c1=O (stereo unspecified)	10	-3	33	4	3
CCOC(=O)c1c(S(=O)(=O)N2CCC(C(=O)NCc3ccccc3Cl)CC2)c(C)n(C)c1C	-1	x	-8	5	5
CCOc1cc(C=O)ccc1OCCSc1ccc(Cl)cc1	-1	1	-37*	12	4
CCc1cc(S(=O)(=O)O)c2cc(C(C)C)cccc1-2	x	x	x	-18	x
CN(C(=O)CN1C(=O)NC(C)(c2cccc(Br)c2)C1=O)C1CCCCC1 (stereo unspecified)	-3	7	-57*	2	6
SMILES	D1 PAM	DRD3 antagonist	D1 antagonist	D3 ag	D1 ag
CCC1Cc2c(nc(N)c3c(N)nc(N4CCCCC4)c(C#N)c23)O1 (stereo unspecified)	-5	9	-31*	7	0
Oc1ccc(F)c2cccnc12	6	-15	17	-8	0
CN(C)/C=C1\C=C2C(=O)c3ccccc3N2C1=O	2	14	-62*	5	335*
CCC(NC(=O)c1cccc(Cn2cc([N+](=O)[O-])cn2)c1)c1ccc(C(C)C)cc1 (stereo unspecified)	-3	-53*	x	-20	10
O=C1NN=C(c2ccc(Cl)cc2)CC1c1cccc(Cl)c1 (stereo unspecified)	-1	-61*	15	9	8
Cc1ccc2c(c1)c1c3n2CCN(C(=O)CCl)C3CCC1 (stereo unspecified)	-5	-6	-45*	8	4
O=S(=O)(c1cccc(-c2cn3ccccc3n2)c1)N1CCCCC1	-8	-2	-47*	-14	3
COc1ccc(S(=O)(=O)Cc2ccc(C(=O)NCCCN3CCc4ccccc4C3)o2)cc1	x	-92*	-19	-16	3
N=C(N)Cc1ccccc1Sc1ccccc1	-8	3	-49*	1	5
COc1cccc(NC(=O)Nc2cc(-c3cn4cccnc4n3)ccc2OC)c1	-2	x	5	3	0
O=C1c2ccccc2NC(c2ccc3c(c2)OCO3)N1O (stereo unspecified)	-4	-57*	-14	-19	2
COc1cc(-c2nnc(SCC(=O)NC3CCCC3)n2C)cc(OC)c1O	-4	20	-41*	2	2
Cc1ccccc1CN1C(=O)c2ccccc2Sc2ccc(C(=O)NCCc3ccccc3)cc21	1	x	18	4	1
Cn1cc(CN2CCN(c3ccccc3)CC2)c2ccccc21	-2	-79*	-1	-49	4
Cn1c(N)c(C(=O)/C=C/c2ccccc2)c(=O)[nH]c1=O	7	-6	4	1	2
COc1ccc(C(=O)Nc2ccc(NC(=O)CSc3nnc(-c4ccncc4)n3C)cc2)cc1	0	3	8	4	3
COc1cc(C(=O)N2CCN(C(=O)C3CC3)CC2)cc(OC)c1OC	-19	0	-42*	-3	1
CCn1c(SC)nc2cc(S(=O)(=O)N3CCCCC3)ccc21	-2	-27	-1	-2	1
CCOC(=O)Nc1ccccc1C(=O)Nc1cc(C)cc(C)c1	-4	-13	-24	-17	2
COc1ccc(-c2nc(CN3CCC(C(=O)NCCc4ccccc4)CC3)c(C)o2)cc1OC	0	x	-23	4	1

From PubChem BioAssay
